The results in this text go back to PubChem BioAssay (NCI).

SMILES strings stand for the structures. Compounds without any hit were thinned out: in the full panel of roughly 83,000, 20% have a hit.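 Single-concentration screen, 48 h exposure, 96-well plates. Endpoint: percent growth. Below 10 = active.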 Values without a mark were called inactive. Activity calls are given as the source filed them.

Test systems include T-47D breast; BT-549 breast; MDA-MB-435 melanoma; SW-620 colon; MCF7 breast; HCT-116 colon; HCC-2998 colon; KM12 colon.
Test in all cases: NCI-60 one-dose screen, 48 h (100 = growth as untreated, 0 = no growth, -100 = all killed)
Holding throughout (conditions): 10 µM unless noted

On to `CCNC(=O)c1[nH]cc(-c2ccc(OC)cc2)c1-c1cc(OC)c(OC)c(OC)c1`, for which the growth was 27.7% in the experiment on T-47D breast; 72.5% with BT-549 breast; -4.43% (active) with MDA-MB-435 melanoma; 31.4% in the experiment on SW-620 colon; 24.4% in the experiment on MCF7 breast; 15.3% in the experiment on HCT-116 colon. In addition, the growth was 89.2% in the experiment with HCC-2998 colon and 22.1% in the experiment on KM12 colon.

As for `Clc1nc(Nc2ccccc2)nc(Nc2ccccc2)n1`, the growth with T-47D breast is 76.1%; in the experiment on BT-549 breast it was 90.5%; in the experiment on MDA-MB-435 melanoma, 108%; in the experiment with SW-620 colon it was 108%; in the experiment on MCF7 breast, 92.4%; in the experiment on HCT-116 colon, 93.2%. The figures for the growth in the experiment with HCC-2998 colon and with KM12 colon were 93.3% and 102%, respectively.

Take `CCOC(=O)Oc1c(OC)cc(C(=O)O[C@@H]2C[C@@H]3CN4CCc5c([nH]c6cc(OC)ccc56)[C@H]4C[C@@H]3[C@H](C(=O)OC)[C@H]2OC)cc1OC`: the growth with T-47D breast was 38.6%; in the experiment on BT-549 breast, 77.5%; in the experiment with MDA-MB-435 melanoma it was 70.9%; with SW-620 colon, 48.4%; in the experiment with MCF7 breast, 83.8%; with HCT-116 colon it was 1.57% (active). The growth in the experiment with HCC-2998 colon is 68.7%; in the experiment on KM12 colon, 39.8%.

As to `CC[N+](CC)(CCCC(C)[N+]1(Cc2ccccc2)C(C)=CC=C1C)Cc1ccccc1` (stereo not drawn), the growth with T-47D breast was 77.7%; with BT-549 breast, 82.9%; in the experiment on MDA-MB-435 melanoma, 82.8%; with SW-620 colon it was 89%; in the experiment on MCF7 breast, 81%; in the experiment on HCT-116 colon, 47.6%. Further, the growth is 80.8% in the experiment on HCC-2998 colon and 81.7% in the experiment on KM12 colon.

Take `Nc1nnc2cc(Cl)ccc2n1`: the growth in the experiment with T-47D breast is 93.1%; in the experiment with BT-549 breast it was 114%; with MDA-MB-435 melanoma, 106%; in the experiment with SW-620 colon it was 96.5%; in the experiment on MCF7 breast it was 88.7%; with HCT-116 colon, 101%. For the same compound, the growth is 110% in the experiment on HCC-2998 colon and 97% with KM12 colon.

As to `C=C1C(=O)O[C@H]2[C@H]1CC/C(CNC(=O)/C=C/c1ccccc1F)=C\CC[C@@]1(C)O[C@@H]21`, the growth in the experiment with T-47D breast is -0.591% (active); in the experiment on BT-549 breast, -6.02% (active); with MDA-MB-435 melanoma, 23.1%; in the experiment on SW-620 colon it was -54.3% (active); in the experiment with MCF7 breast, -12.3% (active); in the experiment with HCT-116 colon, -34.9% (active). Further, the growth with HCC-2998 colon is 50.4%; in the experiment with KM12 colon it was 74.2%.

Consider `COc1cc(C2NC(c3cc(OC)c(OC)c(OC)c3)C(C#N)(C#N)C2(C#N)C#N)cc(OC)c1OC` (stereo not drawn), for which the growth is 96.4% in the experiment on T-47D breast; 101% in the experiment on BT-549 breast; 101% with MDA-MB-435 melanoma; 95.8% in the experiment with SW-620 colon; 95.5% with MCF7 breast; 91.1% in the experiment on HCT-116 colon. The growth in the experiment on HCC-2998 colon is 98.7%; with KM12 colon it was 99.5%.

For `Cn1c(COC(=O)NCCc2ccccn2)nc2c(N3CCOCC3)nc(Cl)nc21`, the growth in the experiment with T-47D breast is -2.17% (active); in the experiment with BT-549 breast, 2.36% (active); with MDA-MB-435 melanoma it was -83.3% (active); in the experiment on SW-620 colon it was -86.2% (active); with MCF7 breast, -43.5% (active); in the experiment with HCT-116 colon it was -69.8% (active). Further, the growth was 37.5% in the experiment with HCC-2998 colon and 44.3% in the experiment on KM12 colon.

As to `Clc1cc(Cl)cc(N2N=C(c3cccc(Nc4ccncc4)c3)CC2c2ccccc2)c1` (stereo not drawn), the growth in the experiment with T-47D breast was 77.7%; in the experiment with BT-549 breast it was 78.2%; in the experiment with MDA-MB-435 melanoma it was -38.9% (active); in the experiment on SW-620 colon, -68.6% (active); in the experiment with MCF7 breast it was -11% (active); with HCT-116 colon, 38.7%. Besides, the growth in the experiment on HCC-2998 colon was -58.8% (active); in the experiment on KM12 colon, -8.16% (active).

Take `Cc1ccccc1CNc1ccc(N2CCOCC2)cc1`: the growth in the experiment with T-47D breast was 106%; with BT-549 breast it was 102%; in the experiment with MDA-MB-435 melanoma, 102%; with SW-620 colon, 98%; in the experiment with MCF7 breast, 102%; in the experiment on HCT-116 colon, 104%. Further, the growth in the experiment with HCC-2998 colon was 105%; with KM12 colon, 100%.

Turning to `COc1cccc(C(Cc2ccccc2)Nc2ccccc2)c1OC` (stereo not drawn), the growth in the experiment with T-47D breast is 80.6%; in the experiment with BT-549 breast, 101%; in the experiment with MDA-MB-435 melanoma, 105%; in the experiment with SW-620 colon, 95.1%; in the experiment with MCF7 breast, 102%; with HCT-116 colon, 77%. Also, the growth in the experiment on HCC-2998 colon is 91.2%; with KM12 colon, 99.6%.

Regarding `COc1cc2nc(-c3ccc(C(F)(F)F)cc3)cc(OCCCN3CCCCC3)c2cc1OC`, the growth in the experiment on T-47D breast was 35.3%; in the experiment with BT-549 breast, 39.3%; with MDA-MB-435 melanoma, -6.42% (active); with SW-620 colon, 30.4%; in the experiment with MCF7 breast it was 36.2%; with HCT-116 colon it was 25.5%. Further, the growth with HCC-2998 colon is 56%; in the experiment with KM12 colon, 36.6%.

Turning to `Cn1/c(=N/NC(N)=S)ccc2ccccc21`, the growth in the experiment on T-47D breast was 52.9%; with BT-549 breast, 100%; in the experiment on MDA-MB-435 melanoma, 99.8%; in the experiment with SW-620 colon, 84.5%; in the experiment on MCF7 breast, 37.4%; in the experiment on HCT-116 colon, 7.01% (active). Further, the growth was 112% with HCC-2998 colon and 103% with KM12 colon.

As to `COc1ccncc1C#Cc1cncc(C(=O)Nc2ccc(CN3CCN(C)CC3)c(C(F)(F)F)c2)c1`, the growth with T-47D breast was 55.9%; in the experiment with BT-549 breast, 50.9%; in the experiment with MDA-MB-435 melanoma, 15.4%; with SW-620 colon, 4.42% (active); in the experiment with MCF7 breast it was 6.1% (active); with HCT-116 colon it was 8.44% (active). Also, the growth was 40.9% with HCC-2998 colon and 6.75% (active) in the experiment on KM12 colon.

As to `COc1cc(-c2nc3sccn3c2-c2ccnc(NCCNS(=O)(=O)c3ccc(F)cc3)n2)ccc1F`, the growth was -3.67% (active) with T-47D breast; 10.5% in the experiment on BT-549 breast; 2.5% (active) in the experiment with MDA-MB-435 melanoma; 26.9% with SW-620 colon; 5.83% (active) in the experiment with MCF7 breast; 6.58% (active) with HCT-116 colon. Moreover, the growth in the experiment on HCC-2998 colon was 43.5%; in the experiment with KM12 colon, 9.07% (active).

Regarding `CN1CCN(Cc2ccc(NC(=O)c3cncc(C#Cc4cnccc4C(F)(F)F)c3)cc2C(F)(F)F)CC1`, the growth was 92.2% in the experiment with T-47D breast; 91.8% in the experiment with BT-549 breast; 54.7% in the experiment on MDA-MB-435 melanoma; 62.8% with SW-620 colon; 49% in the experiment on MCF7 breast; 29.1% with HCT-116 colon. Besides, the growth with HCC-2998 colon was 65.7%; in the experiment with KM12 colon, 20.8%.
